Screening data: PubChem, National Center for Advancing Translational Sciences (NCATS)
Most compounds without a hit are left out; they make up all but 3.8% or so of the library.
GLS inhibitor – inhibitors of human glutaminase (GLS); O94925; GLS enzymatic activity, qHTS titration; Potency, µM (titrated, usually from 45.5 µM), most hits filed as inhibitors; 410,000 tested, 0.21% active
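hKGA in 45 mM KH2PO4 pH 8.2, 0.02% Tween-20 with pin-transferred compounds; 1 mM L-glutamine (stock) plus glutamate oxidase/HRP/Amplex Red coupling added. Fluorescence read initially and after 30 min at RT.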
TrxR1 substrate – is turned over as a substrate by rat TrxR1; 390,000 tested, 0.01% active; Potency, µM (doses to about 114 µM); O89049; purified TrxR1 substrate turnover, NADPH consumption readout; note: nearly all actives have a fitted effect of over 50% in size
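Rat TrxR1, dispensed at 90 nM, was prereduced with 400 uM NADPH (final) for 5 min at ~22 deg C, then incubated with compound 15 min before 400 uM selenite. A first-read NADPH fluorescence drop versus no-compound background flagged substrates.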
Sfp PPTase inh – Sfp phosphopantetheinyl transferase inhibition | Q9F4F7 | Biochemical Sfp PPTase activity, qHTS | Potency, µM, most hits filed as inhibitors | 310,000 tested, 3.5% active | AID 1490;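 note: the enzyme is Sfp with the accession as filed and its product quenches rhodamine fluorescence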
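Sfp 15 nM + cpd, 15 min RT; start w/ rhodamine-CoA 5 uM, BHQ-2-YbbR 12.5 uM (final); 50 mM Hepes pH 7.6, 10 mM MgCl2, 0.01% NP-40, 0.01% BSA; read 525/598 nm at 0 and 30 min.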
KAT2A inh – inhibitors of human GCN5L2 histone acetyltransferase; Q92830; GCN5L2 HAT assay, ThioGlo1 CoA-SH fluorescence; Potency, µM (top dose mostly 58.9 µM), actives largely listed as inhibitors; 390,000 tested, 0.21% active; AID 504327
Target sequence (Q92830 whole entry, looked up): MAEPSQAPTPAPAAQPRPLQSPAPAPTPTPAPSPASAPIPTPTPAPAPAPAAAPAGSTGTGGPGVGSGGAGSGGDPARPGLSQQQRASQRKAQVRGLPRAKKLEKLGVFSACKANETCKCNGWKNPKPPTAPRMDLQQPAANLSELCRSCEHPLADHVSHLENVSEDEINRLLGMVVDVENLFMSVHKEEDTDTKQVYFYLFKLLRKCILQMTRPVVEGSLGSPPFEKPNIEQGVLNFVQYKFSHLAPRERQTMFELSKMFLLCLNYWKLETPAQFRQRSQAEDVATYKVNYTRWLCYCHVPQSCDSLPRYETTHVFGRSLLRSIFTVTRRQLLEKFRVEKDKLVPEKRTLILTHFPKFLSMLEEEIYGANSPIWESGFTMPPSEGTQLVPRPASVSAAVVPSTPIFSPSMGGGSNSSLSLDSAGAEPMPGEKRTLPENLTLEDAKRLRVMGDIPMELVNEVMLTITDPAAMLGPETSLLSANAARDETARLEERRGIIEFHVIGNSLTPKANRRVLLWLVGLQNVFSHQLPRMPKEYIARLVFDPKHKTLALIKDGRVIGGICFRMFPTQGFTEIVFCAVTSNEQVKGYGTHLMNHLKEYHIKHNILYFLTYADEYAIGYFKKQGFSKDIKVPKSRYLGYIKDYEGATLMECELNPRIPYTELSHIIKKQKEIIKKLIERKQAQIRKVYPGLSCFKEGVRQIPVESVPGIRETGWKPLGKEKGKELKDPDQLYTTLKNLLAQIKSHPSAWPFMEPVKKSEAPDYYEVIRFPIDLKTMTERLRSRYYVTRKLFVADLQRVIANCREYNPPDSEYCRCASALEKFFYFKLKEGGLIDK
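Free CoA generated was detected with ThioGlo1 (50uM) fluorescence at Ex340nm/Em540nm, read immediately and after 20 min at room temperature. Enzyme, 20 nM in HEPES pH 7.5 buffer, saw compounds 15 min before adding 75uM H3(1-25) peptide and 70uM acetyl-CoA.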
TrxR1 inh – inhibitors of rat thioredoxin reductase 1; recombinant rTrxR1, NADPH fluorescence consumption, selenite substrate; Potency, µM (series often up to 114 µM), most hits filed as inhibitors; 390,000 tested, 1% active; AID 588453; note: nearly all actives have a fitted effect of over 65% in size
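Rat TrxR1 (90 nM in the dispensed reagent) was pre-reduced with 400 uM NADPH for 5 min at room temperature, then incubated with compound for 15 min. After 400 uM selenite was added, NADPH fluorescence (Ex 340/Em 450 nm) was followed for 8 min.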
VDR inh – vitamin D3 receptor (human) inhibition | P11473 | VDR-SRC2-3 peptide fluorescence polarization, 2 h | Potency, µM, hits mostly inhibitors | 400,000 tested, 0.93% active | AID 504847
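Fluorescence polarization assay of small-molecule disruption of VDR binding to coregulator peptide SRC2-3. Compounds and controls pin-transferred, then read after 2 h incubation at ambient room temperature.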
Numbers stand for hits; n = inactive; u = inconclusive; x = not tested or not shown; ! = a repeat was not active; [ ] = another dose, or the depositor's remark. Calls come from the whole dose curve; as a rule, active = well fitted curve in the direction sought with a large enough effect; inconclusive = small, poorly fitted or top-dose-only effect, or another doubt; inactive = no such curve, though single readings can be large; an effect the other way counts as inactive or inconclusive.

SMILES | GLS inhibitor | TrxR1 substrate | Sfp PPTase inh | KAT2A inh | TrxR1 inh | VDR inh
CC(=O)N(C)c1ccc(NC(=S)Nc2ccc(C(C)C)cc2)cc1 | n | n | n | n | n | n
CCN(c1ccccc1)S(=O)(=O)c1ccc(Cl)c(NC(=O)COC(=O)c2cc(O)c3ccccc3c2O)c1 | x | x | 45µM | n | x | x
O=C(N/N=C/c1cn(Cc2cccc(F)c2)c2ccccc12)c1cc(O)cc(O)c1 | 2.51µM | n | n | n | n | n
COc1ccc(/C=N/n2cnc3c(sc(=S)n3-c3ccccc3)c2=O)cc1 | n | n | n | n | n | n
S=c1ccss1 | x | x | u | 25.1µM | x | 20µM
COCC(=O)N/N=C/c1ccc(Sc2nc3ccccc3s2)o1 | n | n | n | n | n | n
CCOc1ccc(-c2cc(NC(=O)c3cccc(Cl)c3)c(C(=O)OC)s2)cc1 | n | n | x | n | n | n
O=C(NC(=S)Nc1cccnc1)c1ccccc1 | n | n | 79µM | n | n | n
Nc1nc(SCC(=O)N2N=C3/C(=C/c4ccco4)CCCC3C2c2ccco2)n[nH]1 (configuration not stated) | n | n | n | n | n | n
O=C1C=CC(=O)N1c1ccc(O)cc1 | n | n | 12.6µM | u | 1.26µM | 25.1µM
Cn1nc(-c2ccccc2F)c2cc(C(=O)NCc3ccc(Cl)cc3)sc21 | n | n | x | n | n | n
Cc1sc(NC(=O)CCS(=O)(=O)c2ccccc2)c(C#N)c1C | n | n | x | n | n | 89.1µM
Cc1nn(-c2ccccc2)c(C)c1/C=N\N1CCN(c2ccc(Cl)cc2)CC1 | n | n | 25.1µM | n | n | n
O=c1cc(O)nc(-c2ccc(Cl)cc2)s1 | n | n | 18µM | n | n | u
COc1cc(CNc2ccccc2)c([N+](=O)[O-])cc1OC | n | n | 44.7µM | n | n | n
CCOC(=O)c1c(C=O)c2ccccc2n1CC | n | n | n | n | n | n
COc1cc(C(C)=O)ccc1OCC(O)CN1CCN(c2cc(C)cc(C)c2)CC1 (configuration not stated) | n | n | n | n | n | n
Nc1nc(=S)c2ncn([C@@H]3O[C@H](CO)[C@@H](O)[C@H]3O)c2[nH]1 | n | n | x | n | n | n
c1ccc(-c2cc(N3CCOCC3)nc3ccccc23)cc1 | n | n | 56.2µM | x | n | u
COc1cc(C2NC(C(=O)O)Cc3c2[nH]c2ccccc32)cc(OC)c1OC (configuration not stated) | n | n | 70.8µM! | n | n | n
Cc1c2c(c(O)c3c(O)cccc13)C(=O)O[C@H]2C1C(N(C)C)C(O)=C(C(N)=O)C(=O)[C@H]1O (some centres not stated) | x | x | u | 3.2µM | x | 16µM
O=C(Nc1nc(-c2ccco2)c(-c2ccco2)s1)C1CCC1 | n | n | 28.2µM | n | u | u
O=C(NC(=S)Nc1cccnc1)c1cccc(Br)c1 | n | n | n | n | 56µM | n
CCOc1cc(NS(=O)(=O)c2ccccc2)c(OCC)cc1NC(=O)c1ccco1 | n | n | n | n | 70.8µM | n
Cn1c(=O)cc(SCC(=O)N2CCOCC2)c2ccc(Cl)cc21 | n | n | n | n | n | n
SMILES | GLS inhibitor | TrxR1 substrate | Sfp PPTase inh | KAT2A inh | TrxR1 inh | VDR inh
O=C1CSC2(C(=O)N(Cc3ccccc3F)c3ccccc32)N1c1cccc(C(F)(F)F)c1 (configuration not stated) | n | n | x | n | n | n
COC(=O)c1sccc1NC(=O)c1c(Cl)cccc1Cl | n | n | n | n | n | n
Brc1ccc(OCc2nnc(SCC3CCCCC3)o2)cc1 | n | n | n | n | n | n
O=C(NC(=S)Nc1cccc2ncccc12)c1ccccc1 | n | n | 20µM | n | u | n
C=CCSc1nnc(-c2nnc(SCC=C)n2-c2ccccc2)n1-c1ccccc1 | n | n | n | 31.6µM | n | n
COc1ccc(C(=O)CSc2nnc(-c3ccco3)n2CC2CCCO2)cc1 (configuration not stated) | n | n | 44.7µM | n | u | n
COC(=O)c1ccc2[nH]c([C@H](C)O)c([C@H](C)O)c2c1 | n | n | n | n | n | n
Cc1nn(C)cc1/C=C1\SC(=S)NC1=O | n | n | n | n | n | n
O=C(N/N=C/c1ccc2c(c1)OCO2)c1cc(-c2ccc(F)cc2)nc2ccccc12 | n | n | 44.7µM | n | n | n
CCOC(=O)N1CCC(NC(=O)CS(=O)(=O)Cc2nc(-c3ccc(OC)cc3)oc2C)CC1 | n | n | n | n | n | u
O=S(=O)(Nc1ccc(F)c(Cl)c1)c1ccc(Br)s1 | n | n | x | n | n | n
O=C(Cc1cccs1)N/N=C/C=C\c1ccco1 | n | n | 7.9µM | n | u | n
CC1=C(C(=O)O)N2C(=O)C(NC(=O)c3ccn(C)n3)C2SC1 (configuration not stated) | n | n | 22µM | n | n | n
O=C1NC(c2ccccc2)Nc2c1sc(=S)n2-c1ccccc1 (configuration not stated) | n | n | 32µM | n | n | n
O=C1C=CC(=O)c2c(O)c(CO)c(CO)c(O)c21 | 3.5µM | n | x | x | u | u
Cc1cc(O)c(-c2cc(O)c(C)cc2O)cc1O | u | n | 2.5µM | 16µM | n | 25µM
CCCNC(=O)CS(=O)Cc1nc(-c2ccccc2C)oc1C (configuration not stated) | n | n | n | n | u | n
CC(=O)N(c1ccc2oc(=O)sc2c1)S(=O)(=O)c1ccc(C(=O)O)cc1 | n | n | 56.2µM | u | n | 79.4µM
CN(C)/C=C\C(=C/C(=O)C(F)(F)F)Nc1ccccc1Oc1ccccc1 | n | n | 44.7µM | n | n | n
Cc1ccc(C)c(NNC(N)=S)c1 | u | n | 50.1µM | n | n | n
CCOC(=O)c1ccc(CC(=O)c2oc3cc(O)ccc3c2C)o1 | n | n | u | n | u | n
O=C1/C(=C\Nc2ccc(Cl)cc2)CCN1c1ncccn1 | n | n | 89µM | n | u | n
CCOC(=O)C(C)/C(C)=N/NC(N)=S (configuration not stated) | n | n | 39.8µM | n | n | n
O=C(NC1CCCCC1)C(c1ccc(F)cc1)N(Cc1cccs1)C(=O)CN1C(=O)c2ccccc2S1(=O)=O (configuration not stated) | n | n | n | n | n | n
O=S(=O)(O)c1cc(O)c(N=Nc2ccc(O)cc2O)c2ccccc12 | u | n[2.29 µM] | x | x | n | n
Cc1c(NC(=O)c2cnn3c2NC(c2ccccc2)CC3C(F)(F)F)c(=O)n(-c2ccccc2)n1C (configuration not stated) | n | n | n | n | n | n
